Common to all, as to assay: Euclidean distance of Cell Painting phenotypic profile (signed KS, 77 features) to DMSO centroid (dimensionless distance); 5 or 10 uM (library dependent); higher = stronger phenotypic change vs DMSO (phenoactivity)
What all share (settings): 48 h

The subject of experiment [1] is 786-O. Summed up: (§1)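 At 10 or 5 uM, as set by the library, and 0.1% DMSO final, compounds were applied for 48 h to five cancer lines and one healthy fibroblast line. Stained cells were imaged confocally at 20X in 9 fields per well, and Harmony extracted 77 features scored as signed Kolmogorov-Smirnov statistics against vehicle wells on the same plate. Profiles underwent plate-position correction, correlation weighting and replicate averaging at the top dose. Phenoactivity is the Euclidean distance from each such profile to the median vehicle profile.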

The test system of experiment [2] is A549. In outline: as §1
In experiment [3] the test system is DU145. In outline: as §1
The test system of experiment [4] is FB. In outline:
as §1

Experiment [5] has as its system HEPG2. Summed up:
as §1

The test system of experiment [6] is OVCAR4. Summed up:
as §1

Structures can show the parent of a compound that is named as a salt.

On to `Nc1ccc(S(N)(=O)=O)cc1` [Sulfanilamide], for which the Euclidean distance was determined as 0.866 in experiment [1]; 0.563 in experiment [2]; 0.913 in experiment [3]; 0.819 in experiment [4]; 0.645 in experiment [5]; 1.21 in experiment [6].

As to `Cn1c(=O)n(-c2ccc(C(C)(C)C#N)cc2)c2c3cc(-c4cnc5ccccc5c4)ccc3ncc21` [BEZ235 (NVP-BEZ235. Dactolisib)], the Euclidean distance in experiment [1] came out at 3.77; in experiment [2] it was 3.79; in experiment [3], 1.66; in experiment [4], 2.82; in experiment [5] it was 0.961; in experiment [6], 4.78.

Take `CCN1CCN(C(=O)N[C@@H](C(=O)N[C@@H]2C(=O)N3C(C(=O)O)=C(CSc4nnnn4C)CS[C@H]23)c2ccc(O)cc2)C(=O)C1=O` [Cefoperazone]: the Euclidean distance stood at 1.77 in experiment [1]; 0.776 in experiment [2]; 0.917 in experiment [3]; 1.45 in experiment [4]; 0.854 in experiment [5]; 1.24 in experiment [6].

For the compound `CC(C)N(CCCCOCC(=O)NS(C)(=O)=O)c1cnc(-c2ccccc2)c(-c2ccccc2)n1` [Selexipag], the Euclidean distance is 0.931 in experiment [1]; 1.04 in experiment [2]; 0.729 in experiment [3]; 1.31 in experiment [4]; 0.663 in experiment [5]; 1.65 in experiment [6].

As for `Cc1ccc(C(=O)Nc2cccc(C(F)(F)F)c2)cc1Nc1nc(-c2cccnc2)nc2c1cnn2C`, the Euclidean distance in experiment [1] is 3.33; in experiment [2], 3.93; in experiment [3], 3.91; in experiment [4] it was 1.82; in experiment [5] it was 3.78; in experiment [6] it was 1.46.

Regarding `COc1cccc(-c2cc(=O)c3ccccc3o2)c1N`, the Euclidean distance is 1.16 in experiment [1]; 1.4 in experiment [2]; 0.841 in experiment [3]; 0.911 in experiment [4]; 1.94 in experiment [5]; 0.844 in experiment [6].

Consider `COc1ccnc2[nH]cc(C(=O)C(=O)N3CCN(C(=O)c4ccccc4)C[C@H]3C)c12`, for which the Euclidean distance in experiment [1] stood at 0.998; in experiment [2] it was 1.1; in experiment [3], 0.533; in experiment [4], 0.737; in experiment [5], 0.554; in experiment [6], 1.47.

With `O=C(O)c1cc(O)c(O)c(O)c1` [Gallic acid], the Euclidean distance in experiment [1] worked out at 1.13; in experiment [2], 0.673; in experiment [3] it was 0.909; in experiment [4], 1.31; in experiment [5], 0.825; in experiment [6] it was 0.935.

As for `CNC(=O)[C@H](Cc1ccccc1)NC(=O)[C@H](CC(C)C)[C@H](CSc1cccs1)C(=O)NO` [Batimastat (BB-94)], the Euclidean distance in experiment [1] was 1.52; in experiment [2], 1.51; in experiment [3] it was 1.25; in experiment [4], 1.68; in experiment [5], 2.06; in experiment [6], 1.53.

In the case of `CC(C)[C@@H](C)/C=C/[C@@H](C)[C@H]1CC[C@H]2C3=CC=C4C[C@@H](O)CC[C@]4(C)[C@H]3CC[C@]12C` [Ergosterol], the Euclidean distance in experiment [1] stood at 1.2; in experiment [2], 1.36; in experiment [3], 1.1; in experiment [4], 0.707; in experiment [5], 0.946; in experiment [6], 1.17.

Consider `NC(=O)N1CCC(CC(=O)N2CCC([C@H]3c4ncc(Br)cc4CCc4cc(Cl)cc(Br)c43)CC2)CC1` [Lonafarnib], for which the Euclidean distance was determined as 2.24 in experiment [1]; 1.63 in experiment [2]; 1.33 in experiment [3]; 2.36 in experiment [4]; 1.1 in experiment [5]; 1.63 in experiment [6].

Consider `O=C(/C=C/c1ccc(O)c(O)c1)OCCc1ccccc1` [Caffeic Acid Phenethyl Ester], for which the Euclidean distance in experiment [1] was found to be 1.43; in experiment [2], 2.31; in experiment [3] it was 1.1; in experiment [4], 1.78; in experiment [5] it was 1.71; in experiment [6] it was 1.18.

Take `O=C1CN(/N=C/c2ccc(-c3ccc([N+](=O)[O-])cc3)o2)C(=O)N1` [Dantrolene sodium hemiheptahydrate]: the Euclidean distance in experiment [1] was 0.731; in experiment [2] it was 0.894; in experiment [3] it was 1.67; in experiment [4], 1.21; in experiment [5], 0.638; in experiment [6], 1.31.

Take `CCOC(=O)C1=C(COCCN)NC(C)=C(C(=O)OC)C1c1ccccc1Cl` (configuration not stated) [Amlodipine]: the Euclidean distance in experiment [1] stood at 0.785; in experiment [2], 0.917; in experiment [3] it was 0.877; in experiment [4], 1.06; in experiment [5], 1.06; in experiment [6], 0.837.

As for `CN(CCOc1ccc(CC2SC(=O)NC2=O)cc1)c1ccccn1` (configuration not stated) [Rosiglitazone maleate], the Euclidean distance in experiment [1] was found to be 0.964; in experiment [2], 0.896; in experiment [3] it was 1.89; in experiment [4], 1.31; in experiment [5], 0.95; in experiment [6], 1.34.

Consider `CC1=NN(c2ccc(C)c(C)c2)C(=O)/C1=N\Nc1cccc(-c2cccc(C(=O)O)c2)c1O` [Eltrombopag Olamine], for which the Euclidean distance was determined as 1.58 in experiment [1]; 1.04 in experiment [2]; 1.13 in experiment [3]; 2.4 in experiment [4]; 1.69 in experiment [5]; 1.49 in experiment [6].

Consider `C=C1CC/C=C(/C)CC[C@@H]2[C@@H]1CC2(C)C` [Œ≤-Caryophyllene], for which the Euclidean distance in experiment [1] turned out to be 1.02; in experiment [2] it was 0.652; in experiment [3] it was 0.86; in experiment [4], 0.747; in experiment [5], 0.457; in experiment [6] it was 1.68.

As for `NCc1ccc(S(N)(=O)=O)cc1` [Mafenide hydrochloride], the Euclidean distance in experiment [1] worked out at 1.35; in experiment [2], 0.84; in experiment [3] it was 0.784; in experiment [4], 0.654; in experiment [5] it was 0.629; in experiment [6], 1.46.

Consider `O=C(Nc1cccc(C(F)(F)F)c1)Nc1cc(S(=O)(=O)NC2CC2)ccc1-c1ccsc1`, for which the Euclidean distance in experiment [1] is 0.684; in experiment [2], 1.29; in experiment [3], 1.11; in experiment [4] it was 1.51; in experiment [5], 2.45; in experiment [6], 1.01.

Turning to `O=C(OC(C(F)(F)F)C(F)(F)F)N1CCN(Cc2ccc(C(F)(F)F)cc2N2CCCC2)CC1`, the Euclidean distance came to 1.62 in experiment [1]; 1.13 in experiment [2]; 0.875 in experiment [3]; 1.46 in experiment [4]; 1.27 in experiment [5]; 1.66 in experiment [6].

For `CC(C)[C@H](C(=O)Nc1ccc(C(=O)NO)cc1)c1ccccc1`, the Euclidean distance in experiment [1] came out at 3.25; in experiment [2], 4.55; in experiment [3], 3.1; in experiment [4] it was 4.34; in experiment [5], 4.16; in experiment [6] it was 3.22.

For `C[C@@]1(C(=O)Nc2ccc(F)nc2)CCCN1c1nc(Nc2cc(C3CC3)n[nH]2)c2cccn2n1`, the Euclidean distance in experiment [1] stood at 2.52; in experiment [2], 3.2; in experiment [3], 3.3; in experiment [4] it was 3.23; in experiment [5], 2.63; in experiment [6], 3.61.

These data come from the supplement of paper PMC10127200.
